Where “and” joins values, the source holds several entries; their conditions need not be identical. Equal values may be shown once. Results filed as inconclusive are left out. Calls of active or inactive are those of the source. Calls follow the shape of the dose curve; as a rule, active = well fitted inhibition curve with a large enough effect; inconclusive = small, poorly fitted or top-dose-only effect; inactive = no such curve, though single readings can be large or run the other way.
The molecules below were run against Cruzipain (Trypanosoma cruzi) (UniProt P25779) (assay: Confirmation qHTS Assay for Inhibitors of Cruzain). Details: purified cruzain, Z-FR-AMC fluorescence, 0.01% Triton.
Description: Cruzain is a cysteine protease from the tropical parasite Trypanosoma cruzi. This assay protocol is a follow-up and confirmation of related AID 1478 (qHTS Assay for Promiscuous and Specific Inhibitors of Cruzain -- with detergent). Cruzain was assayed by the use of fluorogenic coumarin-based substrate Z-FR-AMC: proteolytic cleavage releases AMC, whose fluorescence is measured at 360 nm excitation and 450 nm emission. Purified cruzain was supplied by the labs of Prof. James McKerrow and Brian Shoichet, UC San Francisco. This assay had 0.01% Triton X-100 concentration. See following references for additional details: Jadhav A, et al. J Med Chem. 2010 Jan 14;53(1):37-51. Mott BT, et al. J Med Chem. 2010 Jan 14;53(1):52-60. Assay Provider: Shoichet, Brian; University of California, San Fancisco Screening Center PI: Austin, C.P. Screening Center: NIH Chemical Genomics Center [NCGC]
Buffer: 100 mM Sodium Acetate, pH 5.5, 5 mM DTT, Triton X-100 concentration: 0.01%. Reagents/Controls: Buffer in columns 3 and 4 as negative control (no enzyme). Substrate solution: 2 uM final concentration of Z-FR-AMC (catalog number I-1160, Bachem) dispensed throughout the plate. Enzyme: 1.5 nM Cruzain final concentration in columns 1, 2, 5-48. Column 1 is neutral (100% activity). Column 2 contained titration of covalent inhibitor K11777, starting concentration 1 mM, then 1:2 dilution in duplicate). Assay Steps: Three uL of enzyme or buffer were dispensed to 1536-well Greiner black solid bottom plates. Compounds and controls (23 nL) were transferred via Kalypsys PinTool. The plates were incubated for 15 min at room temperature, and then 1 uL of substrate solution was added to start the reaction. The plates were immediately transferred to and read 4 times every 30 seconds for 2 min on ViewLux High-throughput CCD imager (Perkin-Elmer) using 360 nm excitation and 450 nm emission fluorescence protocol. The fluorescence intensity difference between the third and the first time points (time lapse of 60 seconds) was used to compute reaction progress.
Also: nearly all actives have a fitted effect of over 40% in size.
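For Activity change, negative = inhibition in this document: plate controls were uninhibited enzyme control for no effect and buffer wells lacking enzyme for full effect.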
Potency is read from the fitted curve at half-maximal effect.

Chain of Cruzipain (Trypanosoma cruzi) (P25779 123-467 limits assumed): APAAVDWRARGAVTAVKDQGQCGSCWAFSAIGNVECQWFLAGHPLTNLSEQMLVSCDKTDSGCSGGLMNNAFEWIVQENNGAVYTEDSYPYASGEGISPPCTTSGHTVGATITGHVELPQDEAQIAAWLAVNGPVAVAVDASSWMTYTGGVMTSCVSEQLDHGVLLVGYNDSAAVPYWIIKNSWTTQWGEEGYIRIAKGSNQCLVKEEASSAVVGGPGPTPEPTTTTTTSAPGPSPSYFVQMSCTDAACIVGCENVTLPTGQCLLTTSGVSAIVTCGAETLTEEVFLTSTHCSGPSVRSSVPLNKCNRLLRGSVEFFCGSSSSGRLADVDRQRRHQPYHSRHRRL

Activity change, negative = inhibition, inactive:
COc1ccc(NS(=O)(=O)c2cc(NC(=O)/C=C/c3ccccc3OC)ccc2N2CCCCC2)cc1 2.33%
Cc1ccccc1OCC(=O)NCC(=O)OCc1cccc2ccccc12 -2.79%
COc1ccc(-c2cc(C#N)nc(N3CCN(C)CC3)n2)cc1 -11.8%
CCOc1ccc(CN2C(=O)c3ccccc3Sc3ccc(C(=O)NCc4ccc(C)cc4)cc32)cc1 0.925%
O=C(CNC(=O)c1ccccc1)OCC(=O)c1cccc2ccccc12 -21.8%
Cc1ccc2cc(CN(Cc3ccco3)Cc3nnnn3Cc3ccco3)c(=O)[nH]c2c1 -10.1%
O=C(Cn1cc(CNC(=O)c2ccccc2)nn1)Nc1cc(C(F)(F)F)ccc1Cl 2.48%
Cc1ccc2[nH]c(=O)c(CN(Cc3ccco3)Cc3nnnn3Cc3ccccc3)cc2c1 -13.8%
Cc1oc(=O)c(NC(=O)c2cccc(Cl)c2)cc1C(=O)c1ccccc1 -24.6%
CCSc1nnc(NC(=O)c2ccc(Br)s2)s1 -4.82%
O=C(O)Cc1nnc(-c2cc3ccccc3[nH]2)s1 10.6%
CC(C)(C)OC(=O)Cc1nnc(C(C(=O)OCc2ccccc2)c2ccccc2)o1 (stereo not given) -12.3%
CCOc1ccc(-c2nn3c(-c4cc(-c5ccccc5)n[nH]4)nnc3s2)cc1 -7.68% and -5.69%
CC(C)(C)OC(=O)Cc1nnc(-c2nc3ccccc3[nH]2)o1 -0.371%
O=C(NCCc1nc2ccccc2n1CCOc1cccc2ccccc12)C1CCCCC1 -11.4%
Cc1ccccc1OCC(=O)NCC(C)NC(=O)COc1ccccc1C (stereo not given) 36.5%
O=C(CNC(=O)c1ccccc1)NCC(=O)OCC(=O)c1ccc2ccccc2c1 21.1%
c1ccc(CNCc2nnc(-c3cc4ccccc4[nH]3)o2)cc1 -1.64%
O=[N+]([O-])c1ccccc1S(=O)(=O)NCC1CCC(CNCC2CCc3ccccc3C2)CC1 (stereo not given) -5.24%
FC(F)Sc1ccc(N=C2NN=C(c3ccc4c(c3)OCCO4)CS2)cc1 -6.33%
CC(C)C[C@H](N)c1nnc(S(=O)(=O)Cc2ccc(F)cc2)o1 -25.7%
CCOC(=O)[C@H](CCc1ccccc1)N[C@@H](C)C(=O)N1[C@H](C(=O)O)C[C@H]2CCCC[C@@H]21 0.349%

Potency, active:
O=C(CNC(=O)C1CCCCC1)OCC(=O)c1cccc(Cl)c1 2.82 µM
O=C(COC(=O)CNC(=O)C1CCCCC1)Nc1ccc2ccccc2c1 12.6 µM
CC(C)(C)c1ccc(S(=O)(=O)c2cnc(SCC(=O)Nc3ccc(F)c(Cl)c3)[nH]c2=O)cc1 3.98 µM
N#Cc1nc(N(c2ccccc2)c2ccccc2)nc(-n2cccc2)n1 2.51 µM
Cc1cc(OCCCn2c(CCNC(=O)C3CCCCC3)nc3ccccc32)ccc1Cl 1.12 µM
CC1(C)Cc2c(C#N)c(N3CCN(C(=O)c4ccccc4)CC3)nc(-c3ccco3)c2CS1 15.8 µM
CNc1oc(Cc2ccccc2)nc1S(=O)(=O)c1ccccc1 7.08 µM
COc1cc2cc(CN(Cc3nnnn3Cc3ccco3)C3CCCCC3)c(=O)[nH]c2cc1OC 14.1 µM
CC(C)CC(OC(=O)CNC(=O)c1ccccc1)C(=O)Nc1cc(C(F)(F)F)ccc1Cl (stereo not given) 7.94 µM
O=C(NCCc1nc2ccccc2n1CCOc1ccc(Cl)cc1)C1CCCCC1 0.158 µM
CN(C)c1nc(C#N)nc(N2CCOCC2)n1 10 µM and 8.91 µM
O=C(CNC(=O)c1cccc2ccccc12)OC(C(=O)Nc1cc(C(F)(F)F)ccc1Cl)c1ccccc1 (stereo not given) 12.6 µM
O=C(COC(=O)CNC(=O)C1CCCCC1)Nc1ccccc1Cl 3.98 µM
CCOc1nc(C#N)nc(N2CCCCC2)n1 2.51 µM and 3.55 µM
O=C(NCCc1nc2ccccc2n1CCCOc1ccc2ccccc2c1)C1CCCCC1 1.12 µM
O=C(COC(=O)CNC(=O)c1ccccc1Cl)Nc1cc(C(F)(F)F)ccc1Cl 3.55 µM
Cn1c(=O)c2c(-c3ccccc3)n(-n3cnnc3)cc2n(C)c1=O 22.4 µM
N#Cc1nc(Nc2cccc(-c3ccccc3)c2)nc(NC2CCCC2)n1 2.24 µM

From PubChem BioAssay AID2158 (National Center for Advancing Translational Sciences (NCATS), 2009)
